Laboratory results as given in PubChem BioAssay (NCATS).
Active and inactive are the calls of the source. Calls come from the whole dose curve.

Experiment: qHTS drug screen for cell cycle checkpoint inhibitors in PARPi-resistant BRCA-mutant ovarian cancer cell lines. (AID 1963452)
Settings: PEO1/OlaR viability, CellTiter-Glo luminescence, 96 h, stronger effect = lower value
How it was run: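 PEO1, PEO4 and PEO1/OlaR ovarian cancer cells, 600 per well, exposed 96 h at 37C to a dilution series. Viability read by CellTiter-Glo luminescence, normalized to DMSO and empty wells; activity summarized as Z-AUC.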

[1] = measured here: PEO1 parental Z-AUC

SMILES: CC(C)NC(=O)N1CC[C@H](N=C2Nc3cc(F)ccc3N(CC(F)F)c3ccc(Cl)cc32)C1
- Z-AUC: -0.974 (inactive)
- Z-AUC [1]: -0.755
- Z-AUC (measured here: PEO4 Z-AUC): -0.602

SMILES: c1ccc(-c2ccc(CNc3nc(-c4ccccn4)nnc3-c3ccccc3)cc2)cc1
- Z-AUC: -1.09 (inactive)
- Z-AUC [1]: -0.646
- Z-AUC (measured here: PEO4 Z-AUC): -0.501

SMILES: Cc1nc2ccc(-n3ncc(C(=O)c4cc5ccccc5[nH]4)c3N)cc2[nH]1
- Z-AUC: -0.798 (inactive)
- Z-AUC [1]: -1.1
- Z-AUC (measured here: PEO4 Z-AUC): -0.294

SMILES: COC(C)(C)CCn1nc(Nc2c(C)cccc2C)c2cnc(Nc3ccc(OCCN4CCCC4)c(F)c3)nc21
- Z-AUC: -0.962 (inactive)
- Z-AUC [1]: -0.494
- Z-AUC (measured here: PEO4 Z-AUC): 0.564

SMILES: Cc1cccc(CC(=O)N2CCc3c2ccc(-c2cn(C)c4ncnc(N)c24)c3F)n1
- Z-AUC: -0.652 (inactive)
- Z-AUC [1]: -1.04
- Z-AUC (measured here: PEO4 Z-AUC): -0.572

SMILES: COc1cc(S(C)(=O)=O)ccc1Nc1nc2ccc(-c3ccc(NC(=O)[C@H](C)c4ccc(F)cc4)cc3)cn2n1
- Z-AUC: 0.76 (inactive)
- Z-AUC [1]: 0.0908
- Z-AUC (measured here: PEO4 Z-AUC): 0.043

SMILES: CCC[C@H](N[C@H]1CCc2cc(F)cc(F)c2C1)C(=O)Nc1cn(C(C)(C)CNCC(C)(C)C)cn1
- Z-AUC: -0.27 (inactive)
- Z-AUC [1]: 0.0318
- Z-AUC (measured here: PEO4 Z-AUC): -0.108

SMILES: CS(=O)(=O)Nc1cc2occ(NC=O)c(=O)c2cc1Oc1ccccc1
- Z-AUC: 0.738 (inactive)
- Z-AUC [1]: 0.631
- Z-AUC (measured here: PEO4 Z-AUC): 0.731

SMILES: CCCC(CCC)C(=O)Nc1ccn([C@@H]2O[C@H](CO)[C@@H](O)C2(F)F)c(=O)n1
- Z-AUC: -1.13 (inactive)
- Z-AUC [1]: -1.5
- Z-AUC (measured here: PEO4 Z-AUC): -0.847

SMILES: Cc1cc(C(=O)Nc2cc(Oc3ccc4nc(NC(=O)C5CC5)cn4n3)ccc2C)n(C)n1
- Z-AUC: -0.702 (inactive)
- Z-AUC [1]: -1.33
- Z-AUC (measured here: PEO4 Z-AUC): -1.31
